PubChem BioAssay (Tox21)
Values without a mark were called inactive. Inconclusive results are not listed. A call without a number means that no potency is given here. Active and inactive are the calls of the source. Unless noted, calls come from the whole dose curve; as a rule, active = well fitted curve in the direction sought with a large enough effect in the repeat runs; inconclusive = weak or mixed curves; inactive = no such curve, though single readings can be large; an effect the other way counts as inactive or inconclusive.

Legend:
[1] = qHTS assay to identify small molecule agonists of the hypoxia (HIF-1) signaling pathway - cell viability counter screen (AID 1224844; calls by dose curve; note: nearly all actives have a fitted effect of over 50% in size; note: potency is the fitted concentration of half-maximal effect)
Summary of the method: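 Viability counter screen: HRE-bla ME-180 cells plated 5 hrs before compound addition, treated 17 hrs at 37C and 5% CO2, then CellTiter-Glo added after the FRET reporter read; luminescence after 30 min.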

[2] = qHTS assay to identify small molecule agonists of the hypoxia (HIF-1) signaling pathway (AID 1224846; active = well fitted activation curve with a large enough effect in the signal ratio in the repeat runs, not every such curve was filed as active; the % refers to the signal ratio)
Summary of the method: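 Agonist mode reporter screen. ME-180 cells stably expressing bla under HRE control received test compounds in DMSO for 17 hrs (37C, 5% CO2), and beta-lactamase activity was then detected with the CCF4-AM FRET substrate.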

[3] = qHTS assay to identify small molecule agonists of H2AX - cell viability counter screen (AID 1224847; calls by dose curve; note: nearly all actives have a fitted effect of over 30% in size; note: potency is the fitted concentration of half-maximal effect)
Summary of the method: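 CHO-K1 wt, 1000 cells/well, o/n 37C; cpds 15 conc, 3 h 37C, 0.76% DMSO; CellTiter-Glo, 30 min RT, luminescence.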

[4] = qHTS RealTime-Glo MT Cell Viability Assay in HepG2 cells - 24 hour (AID 1224867); note: nearly all actives have a fitted effect of over 50% in size; note: potency is the fitted concentration of half-maximal effect
Summary of the method: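 Cells + NanoLuc/prosubstrate dispensed (600 cells/well) → 5 h at 37 C/5% CO2 → compounds in DMSO transferred → 40 h incubation at 37 C, luminescence read at 0, 8, 16, 24, 32, 40 h.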

[5] = qHTS RealTime-Glo MT Cell Viability Assay in HEK293 cells - 32 hour (AID 1224868); note: nearly all actives have a fitted effect of over 50% in size; note: potency is the fitted concentration of half-maximal effect
Summary of the method: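 Tox21 10K qHTS, HEK293, 600 cells/well, RealTime-Glo reagent co-dispensed with cells; 5 h preincubation, compound by pintool, 37 C, luminescence at 0–40 h.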

[6] = A CellTox Green Cytotoxicity Assay to monitor cytotoxicity in HEK293 cells - 0 hour (AID 1224869); note: nearly all actives have a fitted effect of over 50% in size
Summary of the method: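 Dead-cell fluorescence measured kinetically: asymmetric cyanine dye, HEK293, 600 cells/well, 5 h settle, 23 nL cpd/DMSO, 37 C, reads 0–40 h every 8 h.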

[7] = qHTS RealTime-Glo MT Cell Viability Assay in HepG2 cells - 40 hour (AID 1224870); note: nearly all actives have a fitted effect of over 50% in size; note: potency is the fitted concentration of half-maximal effect
Summary of the method: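 Real-time viability: cells seeded at 600 per well together with NanoLuc and cell-permeant prosubstrate, compounds added after 5 h incubation. Luminescence tracked at 0, 8, 16, 24, 32 and 40 h of exposure.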

[8] = qHTS assay to identify small molecule antagonists of the estrogen related receptor (ERR) signaling pathway from Tox21 library (AID 1224848); note: nearly all actives have a fitted effect of over 50% in size; note: potency is the fitted concentration of half-maximal effect
Summary of the method: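 Luciferase luminescence (ONE-Glo, 30 min room temperature) was the read-out. Cells of the NTP-supplied ERR line, 2,000 per well, were given 6 h at 37 C before compound addition in DMSO and 18 h exposure at 37 C.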

[9] = qHTS assay to identify small molecule agonists of the estrogen related receptor (ERR) signaling pathway from Tox21 library (AID 1224849; calls by dose curve; note: nearly all actives have a fitted effect of over 15% in size); settings: ERR reporter cell line, ONE-Glo luciferase, 18 h; at 92.4 µM (top of the series) unless noted
Summary of the method: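 Quantitative HTS in agonist format: NTP ERR cell line, compounds transferred in DMSO after 6 h plating, 18 h incubation at 37 C, ONE-Glo luminescence endpoint.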

[10] = qHTS assay to identify small molecule agonists of H2AX (AID 1224845; active = well fitted activation curve with a large enough effect in the signal ratio in the repeat runs, not every such curve was filed as active; the % refers to the signal ratio)
Summary of the method: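 Phospho-H2AX Ser139 measured by HTRF (ex 320 nm; em 665 and 620 nm) after 24 hr antibody incubation. Compounds, 15 concentrations, 0.76% DMSO, were applied to CHO-K1 cells for 3hr at 37C before lysis.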

Structure (SMILES)	Potency [1]	outcome [2]	Potency [3]	Potency [4]	Potency [5]	Potency [6]	Potency [7]	Potency [8]	activity change, positive = activation [9]	Potency [10]
COc1ccc(N)c([N+](=O)[O-])c1	inactive	inactive	inactive	inactive	inactive	inactive	inactive	–	–	–
O=C1NC(=O)c2cccc3cccc1c23	inactive	inactive	inactive	inactive	inactive	inactive	inactive	–	–	–
CC(=O)OCC(C)C	inactive	inactive	inactive	inactive	–	inactive	inactive	–	–	–
Cc1ccc(Cl)cc1N	inactive	inactive	inactive	inactive	–	inactive	inactive	–	–	–
COc1ccc(CCN(C)CCCN2CCc3cc(OC)c(OC)cc3CC2=O)cc1OC	inactive	inactive	inactive	inactive	inactive	inactive	inactive	–	–	–
Cc1cc(CCC(=O)OCCOCCOCCOC(=O)CCc2cc(C)c(O)c(C(C)(C)C)c2)cc(C(C)(C)C)c1O	inactive	inactive	inactive	inactive	inactive	inactive	inactive	–	–	–
C/C(C=O)=C\c1ccccc1	inactive	inactive	inactive	inactive	inactive	inactive	inactive	–	–	–
Oc1cccc2[nH]ccc12	inactive	inactive	inactive	inactive	inactive	inactive	inactive	–	–	–
Cc1ccc2c(c1[N+](=O)[O-])C(=O)c1ccccc1C2=O	inactive	inactive	inactive	inactive	–	inactive	inactive	inactive	–	–
CC(=O)OCCC(C)CC(C)(C)C (configuration not stated)	inactive	inactive	inactive	inactive	–	inactive	inactive	inactive	4.15%	–
COc1cc(OC)c2ccc(=O)oc2c1	inactive	inactive	inactive	inactive	inactive	inactive	inactive	–	–	–
CC1=CC[C@@]23C[C@@H]1C(C)(C)[C@@H]2CC[C@H]3C	inactive	inactive	inactive	inactive	inactive	inactive	inactive	–	–	–
CCCCCCC(O)CCOC(C)=O (configuration not stated)	inactive	inactive	inactive	inactive	inactive	inactive	inactive	inactive	-0.596% [at 240 µM]	–
COc1ccc(C2C(=O)c3ccccc3C2=O)cc1	inactive	inactive	inactive	inactive	inactive	inactive	inactive	inactive	13.1% [at 42.5 µM]	–
CC(C)(C)C(O)/C=C/c1ccc2c(c1)OCO2 (configuration not stated)	inactive	inactive	inactive	inactive	inactive	inactive	inactive	–	–	–
COc1ccc(-n2nc(C(F)F)cc2-c2ccc(S(C)=O)cc2)cc1 (configuration not stated)	inactive	inactive	inactive	inactive	inactive	inactive	inactive	–	–	–
CC1CCc2nccnc21 (configuration not stated)	inactive	inactive	inactive	inactive	inactive	inactive	inactive	inactive	3.13%	–
O=c1[nH][nH]c(=O)c2cc([N+](=O)[O-])ccc12	inactive	inactive	inactive	inactive	inactive	inactive	inactive	–	–	–
COc1ccc(/C=C/C(=O)c2ccc(OC)cc2OC)cc1	inactive	inactive	inactive	inactive	inactive	inactive	inactive	–	-32.9% [at 42.5 µM]	–
COc1ccc(C)cc1	inactive	inactive	inactive	inactive	inactive	inactive	inactive	–	–	–
CCN(CC)c1ccc(C(=C2C=CC(=[N+](CC)CC)C=C2)c2ccc(S(=O)(=O)O)cc2S(=O)(=O)[O-])cc1	8.71 µM (active)	inactive	12.7 µM (active)	inactive	inactive	inactive	inactive	9.69 µM (active)	-60.1%	–
Cc1ccc2c(c1)CCCN2	inactive	inactive	inactive	inactive	inactive	inactive	inactive	–	–	–
COc1ccc(-c2cc(C(F)F)nn2-c2ccc(S(N)(=O)=O)cc2)cc1F	inactive	inactive	inactive	inactive	–	inactive	inactive	–	-17.4% [at 42.5 µM]	–
CC/C=C\C/C=C\C/C=C\CCCCCCCC(=O)OCC	–	inactive	inactive	inactive	inactive	inactive	inactive	–	-28.4%	–
O=C(O)/C=C/c1ccc(O)c(O)c1	inactive	–	inactive	inactive	–	inactive	inactive	–	–	–
Nc1cccc2c(N)cccc12	–	inactive	inactive	–	–	inactive	–	–	–	–
c1ccc(CCCc2ccncc2)cc1	–	inactive	–	inactive	inactive	inactive	inactive	–	–	inactive
c1ccc(CNc2ncnc3c2ncn3C2CCCCO2)cc1 (configuration not stated)	inactive	inactive	inactive	inactive	–	inactive	inactive	–	–	–
CO[C@@H]1[C@@H](OC)[C@H](C)[C@@](O)(CC(=O)O)O[C@H]1[C@H](C)[C@H]1O[C@@]2(CC[C@@](C)([C@H]3CC[C@@](C)([C@@H]4O[C@@H]([C@H]5O[C@](C)(O)[C@H](C)C[C@@H]5C)C[C@@H]4OC4C[C@H](OC)[C@@H](OC)[C@H](C)O4)O3)O2)C[C@H](O)[C@H]1C (some centres not stated)	–	–	–	5.35 µM (active)	3.01 µM (active)	inactive	6.01 µM (active)	–	–	inactive
CC(C)COC(=O)c1ccc(O)cc1	inactive	inactive	inactive	inactive	–	inactive	inactive	–	–	–
